# Screening data from PubChem BioAssay.
# PMK inhibit – S. pneumoniae PMK inhibitors, primary screen, biochemical, mevalonate pathway, pilot trial included; purified PMK, PK/LDH-coupled NADH absorbance 340 nm; inhibition, % at 10 µM; 0.49% of 65,000 active;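 active means top-ranked compounds by inhibition in the single 10 µM screen, taking a fixed number of the strongest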
# Spn DPM-DC inh – S. pneumoniae DPM-DC inhibitors, primary screen, biochemical, PK/LDH-coupled NADH fluorescence; diphosphomevalonate decarboxylase (Streptococcus pneumoniae D39); purified DPM-DC; calls only at 10 µM; 0.49% of 65,000 active; AID 556, 2006;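 active means the 320 compounds with the highest percent inhibition in the single-dose primary screen, excluding strongly autofluorescent ones, cut at about 32% in these data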;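 further: kinetic rate of NADH fluorescence loss reporting ADP formed by the decarboxylase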
# NADH coupling – inhibitors of PK/LDH coupling enzymes, profiling panel, artefact control, biochemical, MLSMR library. coupled PK/LDH NADH assays, four targets. IC50, µM (titrated, usually from 10 µM). 0.02% of 65,000 active;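 active means single-dose screening hits from any of four coupled enzyme assays that gave an IC50 when retested across doses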;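 further: the DPM-DC format reads NADH fluorescence rather than 340 nm absorbance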
# MK inhibit – S. pneumoniae MK inhibitors, primary screen, biochemical, PK/LDH-coupled NADH absorbance; inhibition, % at 10 µM; purified MK, PK/LDH-coupled NADH absorbance 340 nm; 0.48% of 65,000 active; AID 555, 2006;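 active means ranked among the strongest by inhibition in the single 10 µM screen, a fixed top-ranked set picked for dose follow-up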
# Fluor 339 460 – intrinsic fluorescence of library compounds, ex339/em460 – biochemical, MLSMR library, data from DPM-DC assay, artefact control, profiling panel; compound autofluorescence, ex339/em460 nm, NADH buffer; stronger effect = higher value; 1 = no-compound wells, NADH background; fluorescence fold increase at 10 µM; 5.5% of 65,000 active; AID 709, 2007;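 active means at 10 µM, mean starting fluorescence two-fold or more over control wells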;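 further: signal is the first read of a kinetic run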
# Numbers stand for hits; - = inactive; . = no result shown; + = active, no number. Compounds with a hit are over-represented: about 6.6% of the library has one in this group of screens.
SMILES,PMK inhibit,Spn DPM-DC inh,NADH coupling,MK inhibit,Fluor 339 460
COCCn1c(=S)[nH]c2ccc(N(C)C)cc2c1=O,-,-,-,-,3.8
CCC(Sc1ccc2nnc(-c3ccc(F)cc3)n2n1)C(=O)O (stereo unspecified),-,-,-,-,2
COc1ccc2[nH]c(C(=O)O)c(CCC(=O)O)c2c1,-,-,-,-,2.5
O=C(CC1Sc2ccccc2NC1=O)Nc1cccc(-c2nnc3n2CCCCC3)c1 (stereo unspecified),-,-,-,-,-
Cc1ccc(S(=O)(=O)c2c(N)n(/N=C/c3ccco3)c3nc4ccccc4nc23)cc1C,-,-,-,-,3.2
C/C=C(\C)CN1CCN(c2cc(C)ccc2C)CC1,-,-,-,-,-
O=C(NCc1ccco1)c1ccc2c(=O)n(CC3CCCO3)c(=S)[nH]c2c1 (stereo unspecified),-,-,-,-,-
O=C(Cc1ccccc1)N1CCCC(c2nc(-c3cccs3)no2)C1 (stereo unspecified),-,-,-,-,-
COc1cccc(CC(NC(C)=O)C(=O)NC2CCN(c3nc(C)cc(C)c3C#N)CC2)c1 (stereo unspecified),-,-,-,-,-
CCn1c2c(c3cc(Cl)ccc31)CCCC2=O,-,-,-,-,-
Cc1[nH]c2ccccc2c1SCC(=O)N1CCOCC1,-,-,-,-,-
COC(=O)CC(=O)CSc1nc2c(cc1C#N)CCC2,-,.,-,-,3.8
O=C(NCc1ccc2c(c1)OCO2)C1CCC(CNS(=O)(=O)c2ccccc2)CC1 (stereo unspecified),-,-,-,-,-
CS(=O)(=O)c1sc2nc(-c3cccs3)cc(-c3ccccc3)c2c1N,-,-,-,-,3.8
COC(=O)C(C)Oc1ccc2c3c(c(=O)oc2c1)CCCCC3 (stereo unspecified),-,.,-,-,3
O=C(Nc1ncc(Br)s1)C(Cc1ccccc1)n1cccc1 (stereo unspecified),-,-,-,-,-
COn1c(C)c(C(C)=O)c2c3nonc3ccc21,-,-,-,-,3
COC(=O)c1cc(-c2c(C)oc3cc(O)ccc3c2=O)c(C)o1,-,.,-,-,2.4
O=C(Nc1c(C(=O)O)[nH]c2ccccc12)NC1CCCCC1,-,.,-,-,3.9
CN(C)c1ccc(-c2noc(-c3ccccc3O)n2)cc1,-,.,-,-,5.3
COc1ccc(N2CCN(C(c3ccccc3)c3nnnn3Cc3ccc(F)cc3)CC2)cc1 (stereo unspecified),-,-,-,-,-
COc1ccccc1-c1nnc(NC(=O)C(C)SC2=NCCS2)s1 (stereo unspecified),-,-,-,-,-
CCOC(=O)N1CCN(C(=O)C2CCCN(S(C)(=O)=O)C2)CC1 (stereo unspecified),-,-,-,-,-
COCCCn1c(SCC(=O)n2c(C)c(C)c3ccccc32)nnc1-c1ccoc1C,-,-,-,-,-
O=C(c1ccco1)N1CCN(C(=O)C2CCN(S(=O)(=O)Cc3ccccc3)CC2)CC1,-,-,-,-,-
SMILES,PMK inhibit,Spn DPM-DC inh,NADH coupling,MK inhibit,Fluor 339 460
CCN(CC)Cc1c(O)ccc2c(-c3ccccc3)cc(=O)oc12,-,.,-,-,2.1
COCC(=O)Nc1nc2n(n1)C(c1ccccc1)CC(c1ccc(OC)cc1)N2 (stereo unspecified),-,-,-,-,2.7
CCOC(=O)N1CCN(C(=O)CSc2nc3c(cnn3-c3ccc(Cl)cc3)c(=O)[nH]2)CC1,-,-,-,-,-
C=CCOc1ccc(CNc2nn[nH]n2)cc1,-,-,-,-,-
O=C(Oc1ccc2c3c(c(=O)oc2c1)CCCC3)c1ccco1,-,.,-,-,2.2
Cc1noc(C)c1CSc1nnc(-c2ccncc2)n1-c1cccc(Cl)c1C,25.0,-,-,-,-
O=C(CSc1ccc2nnc(-c3ccccc3)n2n1)N1CCCCC1,-,-,-,-,2.2
Cc1cc(C)n2nc(SCc3cc(=O)n4ccccc4n3)nc2n1,-,-,-,-,-
Cc1cc(C)n(-c2nncn2NC(=O)c2ccc(Cl)cc2O)n1,-,-,-,-,-
N#Cc1nc(-c2ccc(F)cc2)oc1NCCN1CCOCC1,-,.,-,-,2.1
O=C(CSc1nnc(-c2cccs2)o1)OCc1ccccc1,-,-,-,-,-
Nc1ncnc2oc(-c3ccco3)c(-c3ccco3)c12,-,.,-,-,2.4
COc1ccc2cc(C(=O)NC3CCCCC3)c(=O)oc2c1,-,.,-,-,3.5
COCCNC(=O)c1ccc2c(=O)n(CCOC)c(=O)[nH]c2c1,-,-,-,-,-
N#Cc1c(NCCO)nc(NCc2ccccc2)c2c1CCN(Cc1ccccc1)C2,-,+,-,-,2.2
Cc1cc(C)n2nc(SCc3cc(=O)n4c(C)cccc4n3)nc2n1,28.0,-,-,-,-
COc1cccc(NC(=O)CSc2nnc(-c3cccc(OC(C)C)c3)n2N)c1,-,-,-,-,-
CCN(C(=O)c1cc2cc3ccc(C)cc3nc2o1)c1ccc(OC)cc1,-,-,-,-,-
COC(=O)c1cc2c(=O)n3ccccc3nc2n(Cc2cccnc2)c1=N,-,.,-,-,3.7
CCOc1cc2[nH]c(=O)n(CCCCC(=O)NCc3ccco3)c(=O)c2cc1OCC,-,-,-,-,-
N#Cc1nc(-c2cccs2)oc1NCC1CCCO1 (stereo unspecified),-,.,-,-,2.3
Cc1noc(C)c1CSc1ccccc1C(=O)Nc1nccs1,-,-,-,-,-
O=C(NC1CCCCCCC1)c1c(O)c2ccccc2[nH]c1=O,-,-,-,-,-
CC(=O)COc1cc(C)cc2oc(=O)c(C)c(C)c12,-,.,-,-,3.9
COc1ccc(OC)c(-c2cc(C(=O)Nc3cccc(Cl)c3)no2)c1,-,.,-,-,4.34
SMILES,PMK inhibit,Spn DPM-DC inh,NADH coupling,MK inhibit,Fluor 339 460
COc1ccc(OC)c(NC(=O)CSc2nnc(N)s2)c1,-,-,-,-,-
Cc1ccc2cc(-c3noc(C4CCCO4)n3)c(=O)[nH]c2c1 (stereo unspecified),-,.,-,-,2.2
Cc1coc2cc3oc(=O)c4c(c3cc12)CCCC4,-,-,-,-,-
CCOC(=O)CC(=O)CSc1ccc2nnc(-c3ccc(C)cc3)n2n1,-,+,-,-,-
CC(=O)Nc1ccc(C2NC(=O)c3ccccc3O2)cc1 (stereo unspecified),-,-,-,-,-
COC(=O)c1ccc(OC(=O)c2ccco2)cc1,-,-,-,-,-
COc1ccc(N2C(=O)CSC23CCCCC3)cc1,-,-,-,-,-
